Assay outcomes: PubChem, The Scripps Research Institute Molecular Screening Center
Hits are enriched below; roughly 5.7% of the tested compounds scored in any of these assays.
DAX1 inh-1: inhibitors of DAX1 repression of SF-1 activated StAR promoter; HEK293T StAR-luciferase reporter, SF-1/DAX-1 repression relief; inhibition, % at 6.8 µM; actives 1.1% (n = 370,000); AID 652010;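 active means inhibition above the mean over all tested compounds plus 3 SD, cut at about 3.6% in these data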;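 further: 0% = DAX-1 cells with DMSO and 100% = cells lacking DAX-1 with DMSO; higher inhibition means more luminescence from relief of DAX-1 repression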
AHR act: activators of human aryl hydrocarbon receptor | AHR-responsive luciferase reporter cells, luminescence | activation, % at 5 µM | AID 2796 | P35869 | actives 2.5% (n = 320,000); in the data active means activation above about 47%;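 further: 0% = vehicle wells and 100% = reference agonist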
Target sequence (P35869 whole entry, looked up): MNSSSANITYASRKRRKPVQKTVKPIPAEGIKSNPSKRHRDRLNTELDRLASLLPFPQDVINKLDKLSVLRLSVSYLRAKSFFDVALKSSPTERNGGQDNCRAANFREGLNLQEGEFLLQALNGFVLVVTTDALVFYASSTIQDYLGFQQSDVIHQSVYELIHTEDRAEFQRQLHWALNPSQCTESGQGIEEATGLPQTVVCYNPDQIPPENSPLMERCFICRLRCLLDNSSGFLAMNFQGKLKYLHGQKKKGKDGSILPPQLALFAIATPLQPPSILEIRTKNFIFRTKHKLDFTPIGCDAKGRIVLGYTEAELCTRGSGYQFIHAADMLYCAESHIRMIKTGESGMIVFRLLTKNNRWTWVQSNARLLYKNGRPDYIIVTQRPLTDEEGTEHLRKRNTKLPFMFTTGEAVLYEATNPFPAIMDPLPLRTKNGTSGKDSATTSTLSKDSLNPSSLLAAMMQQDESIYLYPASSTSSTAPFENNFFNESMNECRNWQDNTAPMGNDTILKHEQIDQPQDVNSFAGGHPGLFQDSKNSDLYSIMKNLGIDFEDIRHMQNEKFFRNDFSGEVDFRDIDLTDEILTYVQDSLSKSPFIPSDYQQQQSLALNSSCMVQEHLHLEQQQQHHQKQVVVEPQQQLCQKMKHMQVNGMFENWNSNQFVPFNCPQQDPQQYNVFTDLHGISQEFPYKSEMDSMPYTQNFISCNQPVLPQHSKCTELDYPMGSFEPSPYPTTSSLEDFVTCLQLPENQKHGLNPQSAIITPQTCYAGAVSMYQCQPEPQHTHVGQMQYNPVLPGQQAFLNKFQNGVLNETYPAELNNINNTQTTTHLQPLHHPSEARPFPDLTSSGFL
ssDAF12 agonist: activates DAF-12 receptor from parasite S. stercoralis; HEK293 ssDAF-12/GRIP1 lit1-tk-luc reporter, luminescence; % of 3 µM dafachronic acid response; activation, % at 6.8 µM; actives 1% (n = 370,000);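 active means activation above the mean over all tested compounds plus 3 SD, cut at about 0.9% in these data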;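 further: 0% = DMSO-only wells and 100% = 3 µM delta7-dafachronic acid wells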
hcDAF-12 act: H. contortus DAF-12 activation, primary screen | HEK293 hcDAF-12 lit1-tk-luc reporter, luminescence; 0% DMSO, 100% Δ7-dafachronic acid | activation, % at 6.8 µM | actives 1.4% (n = 370,000);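 active means activation above the mean of all tested compounds plus 3 SD, cut at about 5.5% in these data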;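 further: 100% = response to 3 µM Δ7-dafachronic acid high control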
hgDAF-12 ag: agonists of H. glycines DAF-12 nuclear receptor; HEK293 GAL4-hgDAF12 UAS-luciferase reporter, agonist luminescence; normalized to butyrate control; actives 1.8% (n = 370,000); activation, % at 6.8 µM;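 active means activation above a cutoff set at the mean of all screened compounds plus 3 SD, cut at about 10% in these data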;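 further: 0% = DMSO wells and 100% = sodium butyrate wells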
DAX1 inh-2: inhibitors of human orphan nuclear receptor DAX1 (NR0B1); P51843; HEK293 Gal4-DAX1 luciferase reporter, luminescence; inhibition, % at 6.75 µM; actives 0.99% (n = 340,000); AID 504766;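 active means inhibition above the mean over all tested compounds plus 3 SD, cut at about 4.2% in these data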;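 further: 0% = DAX1-transfected cells with DMSO and 100% = empty-vector control cells with DMSO; inhibition shows as a rise in luminescence from relieved DAX1 repression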
* = called active by the depositor; . = not tested or not shown.

SMILES | DAX1 inh-1 | AHR act | ssDAF12 agonist | hcDAF-12 act | hgDAF-12 ag | DAX1 inh-2
COc1ccccc1C(=O)NC(=S)Nc1ccc(Cc2ccncc2)cc1 | -1 | -3 | -1 | 0 | -1 | -3
S=C(Nc1ccccc1)Nc1nc2ccccc2n1CCOc1ccc(Cl)cc1 | 1 | 55* | -2 | -2 | 0 | 0
C(=C\c1nccc2c1[nH]c1ccccc12)/c1ccccc1 | 1 | 62* | -1 | 5 | 7 | 2
CC(C)(C)c1ccc(S(=O)(=O)N2CCN(C(=O)C(=O)c3cccc(C(F)(F)F)c3)CC2)cc1 | 1 | . | -1 | -1 | 1 | .
N#Cc1ccsc1NC(=O)CN1C(=O)NC2(CCCCC2)C1=O | 0 | 18 | -1 | 1 | 2 | 1
C=CCn1c(N)cc(=O)nc1SCC(=O)Nc1ccc(C(=O)OC)cc1 | 0 | 0 | -1 | 0 | 3 | 0
CC(=O)C1=C(C)NC(SCC(=O)c2ccc(F)cc2)=C(C#N)C1CC(C)C (configuration not stated) | 1 | 27 | -1 | -1 | 12* | -1
Cc1cccc(Cc2nnc(CCC(=O)N(CC3CC3)CC3CCCO3)o2)c1 (configuration not stated) | 0 | 25 | -1 | 2 | 12* | 3
COc1ccc(C2=Nn3c([n+](C)c4ccccc43)SC2)cc1 | -4 | 59* | -3 | -4 | -10 | -5
CC(C)(C)OC(=O)N1CCNc2ccccc2C1 | 0 | 0 | -1 | 1 | -1 | -2
COC(=O)[C@]12C[C@H](CC(=O)N3CCSCC3)C(=O)N(Cc3ccc(Cl)cc3Cl)C1=C[C@H](C1CCCC1)O[C@@H]2C | -1 | . | -1 | -1 | 7 | .
COC(=O)c1cc2c(c3c4ccccc4n(S(=O)(=O)c4cccc(C)c4)c13)C(=O)N(Cc1ccccc1OC)C2 | -2 | . | 0 | 1 | 1 | .
CC1CCN(S(=O)(=O)c2cccc(S(=O)(=O)N3CCCC3)c2)CC1 | 0 | 1 | -1 | 0 | 0 | -2
COC(=O)c1ccc(/C=C/c2ccc3cccc(OC)c3n2)cc1 | -1 | 2 | -2 | -2 | -2 | -2
C/C(CC(=O)Nc1ccc([N+](=O)[O-])cc1)=N/NC(=O)C1CC12CCC2 (configuration not stated) | 0 | 19 | -1 | 0 | -1 | 2
CCOc1cc(CNc2ccc3cn[nH]c3c2)ccc1OC | -1 | 53* | 1 | 4 | 4 | -1
Cc1cccc2sc(N(CCCN(C)C)C(=O)c3ccc(Cl)s3)nc12 | 1 | 0 | 0.9* | -1 | -1 | 2
CCSc1nnc(NC(=O)C2CCCN(C(=O)c3ccc(Cl)cc3)C2)s1 (configuration not stated) | -1 | . | -1 | -2 | 2 | 2
O=C(CNC(=O)c1ccco1)N=Nc1c(O)n(CCc2ccccc2)c2ccccc12 | 0 | 59* | -1 | 0 | -3 | -2
COc1ccc(Nc2nc(C)c3ccccc3n2)cc1 | 1 | 30 | 1.1* | 6.5* | 10 | 3
CC(C)(C)S(=O)(=O)c1cnc2c(-c3ccsc3)cnn2c1N | -1 | 12 | -1 | 1 | -1 | 3
O=c1cc(-c2ccc(O)cc2)oc2ccccc12 | 3 | 2 | -1 | 1 | 9 | 3
CN1C[C@@H]2[C@@H]3C(=O)N(C)C(=O)[C@@H]3[C@](C)(C1=O)N2C(=O)c1ccc(Cl)cc1 | 0 | . | 0 | 0 | 0 | 0
CC(OC(=O)c1cc[n+]([O-])cc1)C(=O)NCc1ccccc1 (configuration not stated) | -1 | 3 | -1 | 0 | 3 | 4.7*
O=C(Nc1ccccc1C(F)(F)F)NC1(C(=O)N2CCOCC2)CCCCC1 | 2 | . | 0 | 5.7* | 2 | 0
SMILES | DAX1 inh-1 | AHR act | ssDAF12 agonist | hcDAF-12 act | hgDAF-12 ag | DAX1 inh-2
CC1(NC(=O)Cc2csc(-c3ccc(Cl)cc3)n2)CCS(=O)(=O)C1 (configuration not stated) | 1 | 4 | -1 | 0 | -2 | 1
CCn1cc(CN2CCCC(CNS(=O)(=O)c3cccc4cccnc34)C2)cn1 (configuration not stated) | 2 | 4 | -1 | 2 | 1 | 0
CN1Cc2c(N3CCOCC3)nc3sc(C#N)c(N)c3c2CC1(C)C | 1 | 2 | -1 | 3 | -1 | 5.4*
Cc1cc(Nc2ccc(F)cc2F)n2nc(C)nc2n1 | 1 | 0 | 0 | 4 | 2 | 4.9*
O=C(NC1CC1)c1cccc(-c2cncc3nccn23)c1 | 0 | . | 0 | -1 | 4 | .
O=C(NCC1CC1(Cl)Cl)Nc1ccc(Cl)c(Cl)c1 (configuration not stated) | 0 | 11 | 0 | -1 | 11* | 1
O=c1c(C(c2ccccc2)c2c(O)nc3n(c2=O)CCCS3)c(O)nc2n1CCCS2 | 1 | 0 | -1 | 1 | -2 | 1
O=C(Nc1ccc2c(c1)Cc1ccccc1-2)c1ccccc1F | 1 | 2 | 0 | 1 | 11* | 4
COc1ccc(NC(=O)c2cccc(N3C(=O)c4ccc(C(=O)Nc5ccc(OC)c(O)c5)cc4C3=O)c2)cc1O | 1 | -1 | -1 | 0 | 3 | 1
COc1cccc(C#Cc2c(CO)[nH]c3ccccc23)c1 | 0 | 34 | 1 | 6.2* | 1 | 0
O=C1N=c2ccccc2=C1c1sc(=O)[nH]c1O | 0 | 10 | -1 | -1 | -1 | .
O=C(COc1ccccc1)NCC(=O)Nc1ccncc1 | 0 | 4 | -1 | 1 | 11* | -1
CCCCn1c(O)c(N=NC(=O)c2ccco2)c2ccccc21 | 0 | 76* | 0 | -1 | -2 | -1
COC(=O)c1ccc2nc(C3CCCCC3)c(Cc3ccccc3C(F)(F)F)n2c1 | 3.6* | . | 0 | 2 | 2 | .
COc1cccc(C(=O)c2cc3cc(Cl)ccc3[nH]2)c1 | 1 | 16 | -1 | 2 | 6 | 3
CC(C)C[C@H](NC1(C(=O)NCCc2c[nH]c3ccccc23)CCC1)C(=O)NCCCc1ccccc1 | . | . | -1 | 1 | 3 | .
Cc1csc(NC(=O)C(C)Oc2ccc(Cl)cc2C)n1 (configuration not stated) | -1 | 3 | -1 | 0 | 0 | -1
Cn1c(=O)c2ncn(CC(=O)O)c2n(C)c1=O | 0 | -2 | -1 | -1 | 0 | 1
O=C(NCc1ccccc1Cl)O[C@H]1CC[C@@]23CCCN2C(=O)CCC[C@H]3C1 | . | . | -2 | 0 | -1 | .
COc1ccc(C)cc1Nc1n[n+](-c2ccccc2)c(-c2ccc(SC)cc2)s1 | 0 | 73* | 0 | 2 | 12* | 4
O=C1/C(=C\c2cccnc2)Sc2ccccc21 | 0 | 53* | 0 | 0 | 3 | 1
COc1ccccc1NS(=O)(=O)c1cccc(C(=O)NCC(c2ccccc2OC)N2CCCC2)c1 (configuration not stated) | 4.3* | 2 | -1 | 0 | 0 | 2
CC(=O)c1cccc(OCc2cc(C(=O)N3C[C@@H](C)O[C@@H](C)C3)no2)c1 | 4.2* | 4 | -1 | 0 | 8 | 2
Cc1sc2ccccc2c1CNC[C@H]1O[C@@H](n2cnc(C(N)=O)n2)[C@H](O)[C@@H]1O | 1 | . | 1.0* | -1 | -3 | 1
